# According to PubChem BioAssay (NCATS):
# Inconclusive results are not listed. Some of the results follow. Activity calls are given as the source filed them. The call rests on the fitted dose curve; in most records, active means well fitted curve in the direction sought with a large enough effect; inconclusive means small, poorly fitted or top-dose-only effect, or another doubt; inactive means no such curve, though single readings can be large; an effect the other way counts as inactive or inconclusive.
# Tested on: not listed separately
# Assay: qHTS for Inhibitors of the vitamin D receptor (VDR): Hit Validation using a Texas Red Assay (AID 602201)
# Conditions: VDR coregulator binding, Texas Red fluorescence polarization, agonist-bound VDR ligand-binding domain; series mostly up to 57.1 µM; activity, negative = inhibition: at the top concentration
# In short: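 Fluorescence polarization (Ex 595/Em 615 nm) of Texas Red (7 nM) with 1.5 uM VDR-LBD and LG19078 (final concentrations). Compounds were incubated for 2 hours at room temperature.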
# On the % scale 0 is the no-effect control and ±100 the full control effect; potency means the concentration at half of the fitted maximal effect.
Compound,Potency,"activity, negative = inhibition"
Cc1cc(C)nc(S/C=C/C(=O)c2ccccc2)n1,14.1 µM (active),
Oc1ccc(C(=S)N2CCN(c3cccc(Cl)c3)CC2)cc1,,-11% (inactive)
Nc1c(C(=O)N2CCCCC2)sc(=S)n1-c1ccccc1,35.5 µM (active),
Cc1cccc2c1N(CCCOc1ccccc1)C(=O)C2=O,,-7.87% (inactive)
[O-]/[N+](=C/c1ccc(F)cc1)c1ccc(Cl)cc1,,-6.68% (inactive)
Cn1c(/C(C#N)=C/c2ccc(C(F)(F)F)cc2)nc2ccccc21,14.1 µM (active),
c1ccc(CCc2nn3c(Cc4ccccc4)nnc3s2)cc1,28.2 µM (active),
CN(C)N=Nc1ccc2nc[nH]c2c1,,0.94% (inactive)
Cc1cccc(CS(=O)(=O)c2ncc(Cl)c(C(=O)NCc3ccccc3)n2)c1,,-12.7% (inactive)
COc1ccc(C(Nc2cc(C)ccn2)c2ccc3ccc(C)nc3c2O)cc1 (configuration not stated),14.1 µM (active),
CCn1c(CSc2nnc(-c3ccncc3)n2CCOC)nc2cc(C(=O)O)ccc21,15.8 µM (active),
N#Cc1ccc(/C=C/C(=O)c2cccnc2)cc1,,-11.7% (inactive)
O=C1ON=C(c2ccccc2)/C1=C/c1ccc(O)cc1,,-14.3% (inactive)
CN1C(=O)C(Cl)(Cl)C(=O)c2ccccc21,,41.6% (inactive)
C[C@@H](NC(=O)OC(C)(C)C)c1nnc(S(=O)(=O)Cc2ccccc2)o1,11.2 µM (active),
CCOC(=O)c1sc(=S)n2c1[nH]c(=O)c1ccc(C(=O)OC)cc12,10 µM (active),
CCS(=O)(=O)c1ncc(Cl)c(C(=O)Nc2ccc(S(=O)(=O)N3CCCC(C)C3)cc2)n1 (configuration not stated),3.55 µM (active),
O=C(c1cccs1)c1no[n+]([O-])c1C(=O)c1cccs1,3.55 µM (active),
CCOc1cc(/C=C\c2[nH]c(=O)[nH]c(=O)c2[N+](=O)[O-])ccc1OC(C)CC (configuration not stated),,-16.1% (inactive)
COc1ccc(/C=C2/C(=O)N(c3ccccc3)N=C2C)cc1Br,,-7.66% (inactive)

Compound,Potency,"activity, negative = inhibition"
CSc1nnc(NC(=O)c2nc(S(=O)(=O)Cc3ccc(C)cc3)ncc2Cl)s1,,-9.41% (inactive)
COc1ccc(C)cc1N1C(=N)/C(=C2/Nc3ccccc3S2)C(c2ccccc2)C1=O (configuration not stated),10 µM (active),
CCN(CC)S(=O)(=O)c1ccc(O)c(NS(=O)(=O)c2ccccc2F)c1,,-16.8% (inactive)
NC(=O)COc1ccc(C(=O)/C=C2/C(=O)Nc3ccccc32)cc1,,-0.867% (inactive)
CCOC(=O)c1c(C2COc3ccccc3O2)csc1NC(=O)c1ccco1 (configuration not stated),3.55 µM (active),
Cc1nc2ccc(N=NN(C)C)cc2[nH]1,,-12.3% (inactive)
COc1ccc(OC)c(/C=C/C(=O)c2ccc(Cl)cc2)c1,28.2 µM (active),
Cc1ccc(O)c(NC(=O)CCS(=O)(=O)c2nc(-c3ccc4c(c3)OCO4)cc(C(F)(F)F)n2)c1,28.2 µM (active),
O=C(Nc1nc(-c2ccncc2)cs1)C1COc2ccccc2O1 (configuration not stated),7.08 µM (active),
O=S(=O)(/N=C(\Sc1ccc(Cl)cc1)c1ccccc1)c1ccccc1,35.5 µM (active),
O=c1cc(CO)oc(C(Nc2cccc(C(F)(F)F)c2)c2ccccn2)c1O (configuration not stated),,-8.45% (inactive)
CCN(CC)c1ccc(NC(=O)c2ccccc2)cc1S(=O)(=O)Nc1ccccc1OC,10 µM (active),
O=C(/C=C/c1ccc(Cl)c([N+](=O)[O-])c1)c1cccnc1,4.47 µM (active),
CCOC(=O)c1ccc(S(=O)(=O)Nc2cc(S(=O)(=O)N3CCOCC3)ccc2O)cc1,,-22.6% (inactive)
NC(=O)c1ccc(N=C2C(=O)Nc3ccc([N+](=O)[O-])cc32)cc1,1.41 µM (active),
c1ccc2c(C[n+]3csc4ccccc43)cccc2c1,10 µM (active),
O=C1NN(c2ccc(F)c(Cl)c2)C(=O)/C1=C\c1cccc(OC(=O)c2cccs2)c1,,18.8% (inactive)
CC(=O)N1CC[n+]2c(-c3ccc([N+](=O)[O-])cc3)csc21,7.08 µM (active),
Cc1ccc(CSC2=NS(=O)(=O)c3ccccc32)cc1,7.94 µM (active),
COc1ccc(OCc2nnc3n2N=C(c2ccccc2)C(CC(=O)O)S3)cc1 (configuration not stated),3.16 µM (active),

# Biological target: Vitamin D3 receptor (Homo sapiens) (UniProt P11473)
# Sequence (P11473 whole entry, looked up): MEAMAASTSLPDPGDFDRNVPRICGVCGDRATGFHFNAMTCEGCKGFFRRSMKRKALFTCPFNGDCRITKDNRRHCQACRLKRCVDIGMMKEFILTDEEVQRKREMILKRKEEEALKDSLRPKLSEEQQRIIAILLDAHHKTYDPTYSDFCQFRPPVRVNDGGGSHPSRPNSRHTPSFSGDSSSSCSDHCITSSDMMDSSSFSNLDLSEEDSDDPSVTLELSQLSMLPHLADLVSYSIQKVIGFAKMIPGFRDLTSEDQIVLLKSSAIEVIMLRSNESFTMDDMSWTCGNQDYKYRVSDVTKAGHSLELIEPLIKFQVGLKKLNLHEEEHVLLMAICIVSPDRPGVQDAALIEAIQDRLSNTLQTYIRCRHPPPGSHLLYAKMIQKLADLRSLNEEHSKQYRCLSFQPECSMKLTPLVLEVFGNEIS
# Assay: qHTS for Inhibitors of the vitamin D receptor (VDR): Hit Validation using a Beta-Lactamase Assay (AID 602202)
# Conditions: VDR beta-lactamase reporter cells, FRET ratio, cells co-treated with VDR agonist LG190178; series mostly up to 46.1 µM; activity change, negative = inhibition: at the top concentration
# In short: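 Stably transfected HEK293 cells express a VDR–GAL4 DNA-binding-domain fusion driving a UAS beta-lactamase reporter, stimulated by agonist LG190178. Compounds were added 4 h after plating and incubated 18 h. A FRET beta-lactam substrate was then added for 2 h and cleaved substrate emission read at 447 nm.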
Compound,Potency,"activity change, negative = inhibition"
Cc1cc(C)nc(S/C=C/C(=O)c2ccccc2)n1,3.26 µM (active),
CN(C)N=Nc1ccc2nc[nH]c2c1,,9.88% (inactive)
C[C@@H](NC(=O)OC(C)(C)C)c1nnc(S(=O)(=O)Cc2ccccc2)o1,23.1 µM (active),
CCOC(=O)c1sc(=S)n2c1[nH]c(=O)c1ccc(C(=O)OC)cc12,,1.12% (inactive)
CSc1nnc(NC(=O)c2nc(S(=O)(=O)Cc3ccc(C)cc3)ncc2Cl)s1,5.8 µM (active),
Cc1ccc(O)c(NC(=O)CCS(=O)(=O)c2nc(-c3ccc4c(c3)OCO4)cc(C(F)(F)F)n2)c1,23.1 µM (active),
O=C(Nc1nc(-c2ccncc2)cs1)C1COc2ccccc2O1 (configuration not stated),,-15.5% (inactive)
O=c1cc(CO)oc(C(Nc2cccc(C(F)(F)F)c2)c2ccccn2)c1O (configuration not stated),,13.5% (inactive)
O=C(/C=C/c1ccc(Cl)c([N+](=O)[O-])c1)c1cccnc1,,-5.16% (inactive)
c1ccc2c(C[n+]3csc4ccccc43)cccc2c1,,-2.7% (inactive)
CC(=O)N1CC[n+]2c(-c3ccc([N+](=O)[O-])cc3)csc21,,-6.86% (inactive)
COc1ccc(OCc2nnc3n2N=C(c2ccccc2)C(CC(=O)O)S3)cc1 (configuration not stated),,-3.35% (inactive)
